Bioassay records deposited in PubChem BioAssay by several laboratories.
ssDAF-12 act = activates DAF-12 receptor from parasite S. stercoralis | HEK293 ssDAF-12/GRIP1 lit1-tk-luc reporter, luminescence; % of 3 µM dafachronic acid response | activation, % at 6.8 µM | 370,000 tested, 1% active | AID 652126;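 active means activation above the mean over all tested compounds plus 3 SD, cut at about 0.9% in these data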;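 further: 0% = DMSO-only wells and 100% = 3 µM delta7-dafachronic acid wells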
DAX1 inh = DAX1 (NR0B1) inhibition, primary screen. 370,000 tested, 1.1% active. inhibition, % at 6.8 µM. HEK293T StAR-luciferase reporter, SF-1/DAX-1 repression relief;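 active means inhibition above the mean over all tested compounds plus 3 SD, cut at about 3.6% in these data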;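 further: 0% = DAX-1 cells with DMSO and 100% = cells lacking DAX-1 with DMSO; higher inhibition means more luminescence from relief of DAX-1 repression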
esBAF inh = SWI/SNF esBAF complex inhibition | AID 602393 | reporter increase, % at 12.5 µM | mouse ES cells, Bmi1-luciferase knock-in reporter, 24 h; 100% = twice the neutral-well signal | 350,000 tested, 2% active; in the data active means activation above about 40%; inconclusive means no clear call, values can overlap the other calls;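 further: 0% = median of the plate's neutral control wells and 100% = double that signal; a rise in the Bmi1 reporter signal indicates esBAF inhibition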
Wnt bcat act = activators of Wnt/beta-catenin signaling; Wnt/beta-catenin reporter cell assay, activator, plate reader; activation, % at 9.35 µM; 300,000 tested, 1.2% active; in the data active means activation above about 30%, passing the limit was not always enough; inconclusive means no clear call, values can overlap the other calls;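 further: 0% = neutral control wells and 100% = positive control wells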
hgDAF12 agonist = activates the H. glycines DAF-12 receptor ligand-binding domain. HEK293 GAL4-hgDAF12 UAS-luciferase reporter, agonist luminescence; normalized to butyrate control. activation, % at 6.8 µM. 370,000 tested, 1.8% active. AID 687014;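 active means activation above a cutoff set at the mean of all screened compounds plus 3 SD, cut at about 10% in these data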;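 further: 0% = DMSO wells and 100% = sodium butyrate wells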
hcDAF12 agonist = H. contortus DAF-12 activation, primary screen. HEK293 hcDAF-12 lit1-tk-luc reporter, luminescence; 0% DMSO, 100% Δ7-dafachronic acid. activation, % at 6.8 µM. 370,000 tested, 1.4% active. AID 652067;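 active means activation above the mean of all tested compounds plus 3 SD, cut at about 5.5% in these data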;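 further: 100% = response to 3 µM Δ7-dafachronic acid high control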
esBAF Ring1 qPCR = de-represses Ring1 in mouse ESCs, confirming esBAF inhibition; 550 tested, under 10 active; fold change at 33 µM; mouse ESC E14, Ring1 mRNA RT-qPCR fold change; shares compounds with esBAF inh;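 active means Ring1 gene expression raised more than 2-fold over untreated cells in both replicates at either tested dose; inconclusive means only one replicate above 2-fold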;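 further: Ring1 transcript normalised to actin housekeeping signal by TaqMan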
Fgf4 repress = esBAF inhibition confirmed by Fgf4 repression | 550 tested, 4% active | AID 743177 | mouse ESC E14, Fgf4 mRNA qPCR fold change; stronger effect = lower value | shares compounds with esBAF inh | Fgf4 expression fold change at 33 µM;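 active means Fgf4 expression under 0.8 fold of control in both repeat measurements at one or both tested doses; inconclusive means under 0.8 fold in just a single repeat measurement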;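 further: Fgf4 transcript normalised to actin in duplex TaqMan qPCR; cells exposed to compound for 24 h before lysis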
esBAF Bmi1 qPCR = confirmation of esBAF inhibitors: Bmi1 de-repression in mouse ESCs | shares compounds with esBAF inh | mouse ESE14 ES cells, Bmi1 mRNA qPCR fold; stronger effect = higher value | fold change at 33 µM | 550 tested, under 10 active | AID 743180;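 active means Bmi1 expression fold change above 6 at either tested concentration, seen in replicate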
A549 cytotox = kills or reduces viability of A549 cells; shares compounds with esBAF inh; A549 cytotoxicity, plate reader; cell viability change % (negative = cytotoxic), % at 25 µM, hits read low; 550 tested, under 10 active; AID 743188; call rule not given here
HepG2 tox SP = cytotoxicity in HepG2 cells; shares compounds with esBAF inh; plate reader; stronger effect = lower value; activity change, negative = inhibition, % at 25 µM; 550 tested, 4% active; in the data active means activity change below about -50%
HEK293 cytotox SP = HEK293 cell cytotoxicity at single point; shares compounds with esBAF inh; plate reader; activity change, negative = inhibition, % at 25 µM, hits read low; 550 tested, 3% active; in the data active means activity change below about -38%, passing the limit was not always enough
* marks the source's active call; other numbers are inactive results; u = inconclusive; x = no result shown. Hits are enriched below; roughly 4.2% of the tested compounds scored in any of these assays.

SMILES	ssDAF-12 act	DAX1 inh	esBAF inh	Wnt bcat act	hgDAF12 agonist	hcDAF12 agonist	others
Cc1csc(-c2nc3ccccc3n2C(C)c2nc3ccccc3[nH]2)c1 (configuration not stated)	0	1	x	-1	-1	5.7*
Cc1ccc(C(=O)Nc2ccccc2N2CCCCC2)cc1[N+](=O)[O-]	-2	0	-8	-9	-2	2
COc1ccc(C2=Nn3c(nnc3-c3ccccc3OC)SC2)cc1OC	-1	4	-7	x	-9	-4
COc1cccc(Nc2ncnc3ccccc23)c1	0	3	58*	x	8	3
CC(=O)c1ccc(N2CCN(C(=O)c3ccc(Cn4c(=S)[nH]c5ccc(N6CCOCC6)cc5c4=O)cc3)CC2)cc1	-2	-3	61*	4	0	-2
O=C(CCC(=O)NNc1nc2ccccc2c2nc(-c3ccccc3)nn12)NCCCN1CCOCC1	0	0	x	x	5	5.6*
CCCN1C[C@H](C)[C@@H](OC)CN(C)C(=O)c2cc(NC(=O)c3cccc(OC)c3)ccc2OC[C@H]1C	x	x	0	x	x	x
CCN(CC)c1nc2c3c(nc4c(c3c1C#N)CC(=O)N4c1ccc(Cl)cc1)NC(C)=N2	-2	0	x	3	4	0
CCCN1C[C@@H](C)[C@@H](OC)CN(C)C(=O)c2cc(NC(=O)Nc3ccccc3F)ccc2OC[C@@H]1C	x	x	3	x	x	x
CCCNC(=O)C[C@@H]1CC[C@H]2[C@@H](COc3ccc(NC(=O)c4cccc(OC)c4)cc3C(=O)N2C)O1	x	x	3	x	x	x
CCN1C(=S)SC(=O)C1=C1C=C(C)OC(C)=C1	-1	0	x	x	2	0
O=C(O)C[C@@H]1C=C[C@H](NC(=O)Nc2cc(F)ccc2F)[C@@H](CO)O1	x	x	4	x	x	x
C[C@@H]1CCCCO[C@@H](CN(C)S(=O)(=O)c2cn(C)cn2)[C@@H](C)CN([C@@H](C)CO)C(=O)c2cc(NC(=O)Nc3ccc4c(c3)OCO4)ccc2O1	x	x	58*	x	x	x
CN(C)c1ccc(C(=O)/C=C/c2ccc(Br)cc2)cc1	-2	1	20	29	4	3
Cc1ccc(NC(=O)c2ccc(CSc3nccc(C)n3)cc2)cc1	-2	-1	25	x	3	-1
C[C@@H]1CN([C@@H](C)CO)C(=O)c2cc(Br)cnc2O[C@H]1CN(C)CC1CCCC1	x	x	-2	x	x	x
O=C(CN1C(=O)S/C(=C\C=C\c2ccccc2)C1=O)Nc1cccc(O)c1	-1	-1	65*	24	10	4
CNC(=O)CC1C(=O)N(Cc2ccccc2)C(=S)N1NC(=O)c1cccc(F)c1 (configuration not stated)	1.2*	0	x	-2	2	-3
COc1ccc(Cc2c(C(C)(C)C)nc3ccc(C)cn23)c(C)c1	-1	0	-1	-1	-2	0
Cc1ccc(NC(=O)CCSc2ccccn2)cc1	0	4.4*	x	27	11*	2
COC(=O)c1ccc(CN2C(=O)NC(Cc3c[nH]c4ccccc34)C2=O)cc1 (configuration not stated)	-1	-1	46*	4	2	-1
CN(C)S(=O)(=O)c1ccc(C(=O)Nc2ccc3c(c2)CCC3)cc1	-1	0	75*	22	1	0	esBAF Ring1 qPCR=1;Fgf4 repress=0.94;esBAF Bmi1 qPCR=1.7;A549 cytotox=-2;HepG2 tox SP=-43;HEK293 cytotox SP=-14
Cc1nnc(SCc2cnc(-c3ccc(C(C)C)cc3)s2)n1C	1.5*	2	-14	x	12*	6.0*
COc1ccc(S(=O)(=O)N2C[C@@H](O)COC[C@@H]3O[C@H](CC(=O)NCc4ccc(Cl)c(Cl)c4)CC[C@H]32)cc1	x	x	-6	x	x	x
C[C@@H]1CCCCO[C@H](CN(C)C(=O)CCC(F)(F)F)[C@@H](C)CN([C@H](C)CO)C(=O)c2cc(NC(=O)Nc3ccc4c(c3)OCO4)ccc2O1	x	x	2	x	x	x
SMILES	ssDAF-12 act	DAX1 inh	esBAF inh	Wnt bcat act	hgDAF12 agonist	hcDAF12 agonist	others
O=C(Nc1ccc(-c2ccc3nncn3n2)cc1)C1CCCC1	-1	1	14	44*	-1	0
C[n+]1c(/C=C/c2ccc3c(c2)OCO3)ccc2ccccc21	-3	-1	x	-2	-6	-2
COc1ccc(Nc2nnc(Cc3ccncc3)c3ccccc23)c(OC)c1	-1	0	52*	1	-3	-3
O=C(c1cc(Br)c(Br)s1)N1CCc2ccccc2C1	-1	0	42*	8	4	0
CC[C@H]1c2[nH]c3ccc(C(C)C)cc3c2[C@@H]2CCN3C(=O)CCC[C@H]1[C@H]23	-1	0	11	-3	-4	-2
NC(=O)c1c(NC(=O)c2ccccc2Cl)sc2c1CCC2	-1	0	u	9	1	0
CCCC[C@H]1C2CC(OC(=O)Nc3ccccc3)C(C2)[C@H]2CCCCN21 (some centres not stated)	-1	0	x	x	0	-3
COCC(=O)n1nc(-c2ccccc2)nc1NCc1ccc(N(C)C)cc1	0	2	50*	10	5	4
OC[C@H]1O[C@@H](c2nc(-c3cccc4ccccc34)no2)[C@H](O)[C@@H]1O	0	1	22	26	13*	1
CCCCc1nc2cc(C(=O)N3CCN(c4nc(C)cnc4C)CC3)ccc2o1	0	0	64*	4	1	1	esBAF Ring1 qPCR=1;Fgf4 repress=0.91;esBAF Bmi1 qPCR=1.1;A549 cytotox=-8;HepG2 tox SP=0;HEK293 cytotox SP=-22
Cc1ccc(Cl)cc1NC(=S)NN	0.9*	0	x	-1	2	2
CCCCCCn1cc(CN2CC(N3CCN(CCN(C)C)CC3)CS2(=O)=O)nn1 (configuration not stated)	-1	3.9*	x	-4	-2	-1
C#CCSc1nnc(-c2ccc([N+](=O)[O-])cc2)o1	-1	2	25	-11	12*	0
COC(=O)c1sc(NC(=O)c2ccoc2C)nc1C	0	1	49*	10	3	-1
